Measured values as given in PubChem BioAssay (NCI).
The panel holds about 83,000 compounds, 20% with a hit somewhere; the sample as a whole holds those more often.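 Activity criterion: percent growth below 10, measured after cells in 96-well plates were exposed to a single compound concentration for 48 hours.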 Calls of active or inactive are those of the source.

Columns and labels:
Assay in all cases: NCI-60 one-dose screen, 48 h (100 = growth as untreated, 0 = no growth, -100 = all killed)
Conditions in all cases: 10 µM unless noted
[1] = test system: NCI-H23 lung
[2] = test system: NCI-H226 lung
[3] = test system: NCI-H322M lung
[4] = test system: HOP-62 NSCLC
[5] = test system: NCI-H460 lung
[6] = test system: HOP-92 NSCLC
[7] = test system: NCI-H522 lung
[8] = test system: A549/ATCC NSCLC
[9] = test system: 786-0 renal
[10] = test system: COLO 205 colon
[11] = test system: DU-145 prostate
[12] = test system: K-562 leukemia
[13] = test system: MALME-3M melanoma
[14] = test system: MDA-MB-231 breast
[15] = test system: RXF 393 renal
[16] = test system: SF-268 CNS
[17] = test system: SF-295 CNS
[18] = test system: SF-539 CNS
[19] = test system: UACC-257 melanoma
[20] = test system: M14 melanoma

Measured: growth

CN(C)CCCNC(=S)Nc1ccc(/C=C/c2ccc(Cl)cc2)cc1
active: [1] -89.2% | [2] -20.2% | [3] -95% | [4] -50.8% | [5] -35.8% | [6] -53.3% | [7] -51.9% | [8] -36% | [9] -37.4% | [10] -58% | [11] -61.8% | [12] 4.54% | [13] -95% | [14] -100% | [15] -25.8% | [16] 0.261% | [17] -51.7% | [18] -68.6% | [19] -79.9% | [20] -63.5%

Cc1ccc(Nc2nnc(-c3c[nH]c4ccccc34)o2)c(C)c1
inactive: [1] 16.2% | [2] 43.9% | [3] 40.2% | [4] 23.2% | [6] 21.8% | [8] 12.6% | [11] 16.5% | [13] 39.1% | [16] 32.5% | [19] 60.9% | [20] 15.6%
active: [5] 8.57% | [7] -30.4% | [9] 1.66% | [10] -55.5% | [12] 6.22% | [14] -1.28% | [15] -11.9% | [17] 9.91% | [18] -32.4%

COc1ccc(OC)c(Cn2cc(C#N)c(N)c2C(=O)c2ccc(Br)cc2)c1
inactive: [1] 54.4% | [2] 64.9% | [3] 85.8% | [4] 40.2% | [5] 41.8% | [6] 55.7% | [8] 46.4% | [9] 63.9% | [10] 30.4% | [11] 79.1% | [12] 15.2% | [13] 42.6% | [14] 60.7% | [15] 41.8% | [16] 68.5% | [17] 39.1% | [18] 47.7% | [19] 55.6% | [20] 33.8%
active: [7] -29%

COc1ccc2[nH]c(=O)c(CSc3ccccc3Nc3nccc(-c4ccc(Cl)cc4)n3)cc2c1
active: [7] 4.52% | [15] -4.36%
inactive: [1] 43.2% | [2] 45.7% | [3] 69.5% | [4] 69.2% | [5] 33.3% | [6] 36.6% | [8] 52.5% | [9] 43.4% | [10] 61.8% | [11] 48.7% | [12] 39.7% | [13] 32.1% | [14] 60.9% | [16] 55.1% | [17] 32.8% | [18] 21.7% | [19] 73.4% | [20] 68.5%

COc1ccc(-c2nc3ccccc3n2CC(=O)N=Nc2c(O)[nH]c3ccc(OC)cc23)cc1
active: [2] -18.8% | [6] -7.89% | [11] 3.7% | [18] -34.7%
inactive: [1] 89.7% | [3] 89.4% | [4] 67.4% | [5] 10.5% | [7] 47.8% | [8] 37% | [9] 42.4% | [10] 36% | [12] 32.5% | [13] 30.6% | [14] 66.5% | [15] 10.6% | [16] 77.5% | [17] 104% | [19] 60.8% | [20] 64.5%

Cc1ccc2c(c1)/C(=C/C(=O)c1cc3ccccc3oc1=O)C(=O)N2
active: [6] -4.43% | [7] -94.4% | [12] 6.62% | [13] -27.8% | [15] -41.2%
inactive: [1] 71.6% | [2] 51.8% | [3] 101% | [4] 89.4% | [5] 97% | [8] 89.5% | [9] 74.7% | [10] 30.4% | [11] 83.9% | [14] 65.1% | [16] 84.4% | [17] 104% | [18] 61.1% | [19] 73.3% | [20] 37%

Cc1ccc(C(=O)Nc2ccc(-n3ccnc3)c(C(F)(F)F)c2)cc1C#Cc1cnc2cccnn12
active: [2] -52.4% | [4] -20.3% | [6] -14.1% | [7] -20% | [12] 4.76% | [13] -14% | [14] -15.5% | [15] -20% | [18] -40.9% | [19] 8.92% | [20] 1.02%
inactive: [1] 13.3% | [3] 44.5% | [5] 18.8% | [8] 28.8% | [9] 14% | [10] 22.5% | [11] 40.7% | [16] 45.4% | [17] 21.8%
